Laboratory results from article PMC4336329 (PLoS ONE, 2015).
Among all 310,000 compounds or so, about 2,200 (0.71%) showed an effect of 50% or more. Effects have a minus sign here. The sample as a whole holds a higher share of strong results than the screen did.

Target: human ether-à-go-go-related gene (hERG) potassium channel (human, UniProt Q12809)
Test: primary screen, population patch clamp on CHO cells stably expressing hERG; higher = less effect of the substance

Sequence of human ether-à-go-go-related gene (hERG) potassium channel (Q12809 whole entry, looked up): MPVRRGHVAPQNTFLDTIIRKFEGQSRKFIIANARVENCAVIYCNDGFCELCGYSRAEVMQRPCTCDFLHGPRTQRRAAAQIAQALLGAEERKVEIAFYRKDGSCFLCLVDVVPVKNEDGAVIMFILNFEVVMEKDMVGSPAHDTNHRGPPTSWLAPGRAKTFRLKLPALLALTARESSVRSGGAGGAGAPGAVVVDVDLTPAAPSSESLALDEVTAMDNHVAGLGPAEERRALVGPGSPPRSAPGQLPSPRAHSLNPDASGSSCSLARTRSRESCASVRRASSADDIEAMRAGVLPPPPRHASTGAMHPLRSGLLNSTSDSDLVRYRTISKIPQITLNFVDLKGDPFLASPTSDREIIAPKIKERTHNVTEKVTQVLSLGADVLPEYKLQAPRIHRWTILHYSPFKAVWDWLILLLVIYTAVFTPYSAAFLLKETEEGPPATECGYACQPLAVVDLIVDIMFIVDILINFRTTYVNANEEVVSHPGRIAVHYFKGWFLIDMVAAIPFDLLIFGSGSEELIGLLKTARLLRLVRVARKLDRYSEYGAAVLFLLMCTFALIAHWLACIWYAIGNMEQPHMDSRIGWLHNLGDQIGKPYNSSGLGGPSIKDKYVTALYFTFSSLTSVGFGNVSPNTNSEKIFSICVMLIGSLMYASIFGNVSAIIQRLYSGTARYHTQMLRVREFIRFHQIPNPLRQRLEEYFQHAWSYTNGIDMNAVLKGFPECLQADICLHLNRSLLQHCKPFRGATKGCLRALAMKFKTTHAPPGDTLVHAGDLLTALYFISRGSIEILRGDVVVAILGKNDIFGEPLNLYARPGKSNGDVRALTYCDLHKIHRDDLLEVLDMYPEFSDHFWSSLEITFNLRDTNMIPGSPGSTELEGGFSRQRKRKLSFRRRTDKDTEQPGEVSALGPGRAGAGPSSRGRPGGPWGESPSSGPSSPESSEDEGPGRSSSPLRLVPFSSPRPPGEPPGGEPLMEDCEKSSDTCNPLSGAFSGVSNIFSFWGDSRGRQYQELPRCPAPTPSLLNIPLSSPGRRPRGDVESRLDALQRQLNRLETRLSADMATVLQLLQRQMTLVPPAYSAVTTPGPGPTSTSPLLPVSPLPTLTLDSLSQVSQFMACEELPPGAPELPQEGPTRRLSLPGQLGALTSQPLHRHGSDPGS

| SMILES | hERG current change (%, negative = inhibition) at 1uM |
| --- | --- |
| O=C(CCC1CCN(C(=O)c2ccco2)CC1)NCc1ccc(F)cc1 | -62% |
| O=C(NCC1(O)CCCCC1)C1CCC(=O)N(Cc2ccccc2F)C1 (centres unmarked) | 15.8% |
| CCOC(=O)C1(CCCc2ccccc2)CCN(Cc2cnc(C)s2)CC1 | -44.7% |
| CC(=O)Oc1ccc(-c2cccc(C(=O)NCCO)c2)cc1 | 16.3% |
| CC(C)Cc1cc(CN2CCC(CO)(Cc3ccccc3)CC2)[nH]n1 | -42.9% |
| C=CCN(CC=C)CCOc1cc(C)ccc1[N+](=O)[O-].O=C(O)C(=O)O | 6.69% |
| O=C(N/N=C/c1ccc(Cl)s1)C(O)c1ccccc1 (centres unmarked) | 16.4% |
| CCCCCCCOC(=O)c1nc(Cl)c(Cl)c(N)c1Cl | 0.504% |
| S=C(Nc1ccccc1)Nc1ccc(Br)cc1 | 14.5% |
| CC(NC(=O)CSc1nc2ccccc2c(=O)n1CCCO)c1ccccc1 (centres unmarked) | -0.931% |
| CCOC(=O)C1(CCc2ccccc2)CCN(Cc2cccc3cnccc23)CC1 | -4.67% |
| CCCCn1c(=N)n(CC(O)COc2ccc(C)cc2)c2ccccc21.Cl (centres unmarked) | -77% |
| COc1ccc(/C=C(\NC(=O)c2ccc([N+](=O)[O-])cc2)C(=O)NCCCn2ccnc2)cc1 | -14.4% |
| COc1ccc(CC(=O)NCC2CCCN(Cc3ccc(OC)cc3F)C2)cc1 (centres unmarked) | 6.22% |
| CC1(c2ccc([N+](=O)[O-])cc2)NC(=O)N(CC(=O)Nc2ccc(N3CCCCC3)cc2)C1=O (centres unmarked) | 14.8% |
| c1ccc(CSc2ncnc3c2oc2ccccc23)cc1 | 9.56% |
| COc1ccc(/C=C(/NC(=O)c2ccccc2)C(=O)NCc2ccncc2)cc1 | -12.6% |
| COc1ccc(-n2c(-c3ccc(Br)cc3)c[n+]3c2CCC3)cc1.[Br-] | -21% |
| CCOC(=O)C1CCN(C(=O)c2cc3c(C)cc(C)cc3[nH]2)CC1 | 12% |
| OC(COc1ccc(OCC(O)CN2CCCCC2)cc1)CN1CCCCC1 (centres unmarked) | 18.1% |
| O=C(O)CC(NC(=S)NCc1ccccc1)C(=O)O (centres unmarked) | -7.52% |
| CCn1nc(C)c(CN2CCC(C(=O)Nc3cccc(-c4cccc(F)c4)c3)CC2)c1C | -6.47% |
| COc1ccc(C(=O)NC2CC3CCCC(C2)N3CC(C)C)cc1OC (centres unmarked) | 8.35% |
| OCCC1CN(Cc2ccc(F)cc2)CCN1CCCc1ccccc1 (centres unmarked) | -55% |

| SMILES | hERG current change (%, negative = inhibition) at 1uM |
| --- | --- |
| COc1ccc(CCNC(=O)c2cc3c(=O)n4cccc(C)c4nc3n(CCCN3CCOCC3)c2=N)cc1 | -85.1% |
| Cc1oc(-c2cccc(Cl)c2)nc1CN1CCC(C(=O)NCc2ccco2)CC1 | -70.4% |
| O=C(CSc1nnc(-c2ccccc2)n1-c1ccccc1)NCc1ccco1 | 7.59% |
| CCCCNC(=O)COC(=O)c1cc(C)oc1C | 8.11% |
| O=C(c1nc2ccccn2c1CN1CCC(Cc2ccccc2)CC1)N1CCCC1 | -54.2% |
| Fc1cccc(Cc2noc(CN3CCC(c4ccncc4)CC3)n2)c1 | -1.98% |
| Cc1cccn2c(=O)nc(SCC(=O)NCc3ccco3)nc12 | 4.54% |
| CC(C(=O)N1CCN(c2ccccc2)CC1)c1ccc([N+](=O)[O-])cc1 (centres unmarked) | -12.2% |
| COc1ccc(/C=N/NC(=O)c2ccccc2)cc1CN1CCN(c2ccc(F)cc2)CC1 | -62.1% |
| CCOC(=O)CC1Sc2ccccc2NC1=O (centres unmarked) | -7.75% |
| Oc1c(Cl)cc(Cl)cc1C=Nc1ccc(N2CCOCC2)cc1 | 9.19% |
| Cc1cccc(NC(=O)c2cc(NC(=O)c3ccccc3)ccc2N2CCCCC2)c1 | 3.79% |
| O=C(CN1CCN(C/C=C/c2ccccc2)CC1)Nc1ccc(F)cc1F | -87.4% |
| Cc1cccc(/C=N/n2c(-c3ccccn3)n[nH]c2=S)c1 | 14.4% |
| CCc1ccc(CNC(=O)Cn2nc(-c3ccccc3)ccc2=O)cc1 | 8.46% |
| Cc1cccc(N2CCN(C(=O)CSCc3c(C)noc3C)CC2)c1C | 6.62% |
| CN1C2CCC1CC(N(CCc1ccccc1)C(=O)c1ccc(Cl)cc1)C2.Cl (centres unmarked) | -78.8% |
| CCOC(=O)Cn1cnc2c(nnn2-c2cccc(OC)c2)c1=O | 17% |
| Nc1nc(N)c(N=Nc2ccc(C(=O)O)cc2)c(N)n1 | 8.04% |
| CC(C)Oc1ccc(Cc2n[nH]c(=S)n2Cc2ccccc2)cc1Cl | 5.04% |
| O=C(COC(=O)COc1ccc(Br)cc1)NCCC1=CCCCC1 | 1.54% |
| CCOc1cc(C2C(C(=O)OCC(C)C)=C(C)N=C3SCCC(=O)N32)ccc1OC(C)=O (centres unmarked) | -0.245% |
| COc1ccccc1C(=O)Nc1ccnn1C1CCN(C(=O)C2CCOC2)CC1 (centres unmarked) | 4.19% |
